# Screening data from PubChem.
# The list is not random: actives were taken first. Their share in the collection is about 32%.
# CYP2C9 activ – human CYP2C9 activators, primary screen, biochemical, luminescence; recombinant CYP2C9, luciferin-H conversion; hits give high values; factor 1 = untreated enzyme, 0 = blocked; activation factor at 5 µM; hit rate 1.4% among 96,000; AID 1024, 2008;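 active = activation factor of 2 or more for CYP2C9 at a 5 µM dose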;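 note: 0 = sulfaphenazole-blocked wells and 1 = vehicle-only wells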
# CYP2C19 act – human CYP2C19 activators, primary screen, biochemical, luminescence; recombinant CYP2C19, luciferin-H EGE luminescence; hits give high values; 0 = fully inhibited enzyme, 1 = untreated enzyme; activation factor at 5 µM; 96,000 tested, under 10 active;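 active = activation factor of at least 2 at 5 µM in the primary screen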;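 note: 0 = wells with 2.5 mM tranylcypromine and 1 = vehicle-only wells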
# Target sequence (P33261 whole entry, looked up): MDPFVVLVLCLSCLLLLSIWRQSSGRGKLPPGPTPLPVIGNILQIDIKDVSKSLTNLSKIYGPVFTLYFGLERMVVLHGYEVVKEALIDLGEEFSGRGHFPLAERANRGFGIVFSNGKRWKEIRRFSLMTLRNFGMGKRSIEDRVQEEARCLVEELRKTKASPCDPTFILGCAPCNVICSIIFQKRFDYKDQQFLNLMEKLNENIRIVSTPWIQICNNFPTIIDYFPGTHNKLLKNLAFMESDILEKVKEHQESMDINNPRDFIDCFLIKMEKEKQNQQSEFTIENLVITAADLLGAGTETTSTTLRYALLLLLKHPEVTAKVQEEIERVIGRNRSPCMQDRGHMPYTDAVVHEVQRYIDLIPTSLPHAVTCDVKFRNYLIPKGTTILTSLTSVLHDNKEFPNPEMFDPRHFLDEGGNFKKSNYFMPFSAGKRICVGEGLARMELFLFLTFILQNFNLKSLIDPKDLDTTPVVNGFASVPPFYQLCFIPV
# PostGolgi yeast – phenotypic screen on post-Golgi transport, primary screen; post-Golgi transport phenotypic cell assay; inhibition, % at 10 µM; hit rate 0.9% among 98,000;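 note: yeast cells grown in 1536-well plates; yeast grown about 18 h at 30C before absorbance read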
# PostGolgi ctrl – growth inhibition of yeast control strain, primary screen, counter-screen for post-Golgi transport modulator project. AID 738, 2007. inhibition, % at 10 µM. efflux-deficient yeast background strain, growth absorbance A615, 16 h. hit rate 5% among 98,000
# CYP2C9 inhib – blockers of cytochrome P450 2C9 activity – biochemical, luminescence, ADME assay, primary screen | P11712 | CYP2C9 Supersomes, luciferin-H conversion | inhibition, % at 5 µM | hit rate 20% among 96,000;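 active = blocking of liver enzyme CYP2C9 beyond about 50% at 5 µM, limit read from the data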
# CYP2C19 inhib – blockers of cytochrome P450 2C19 activity – biochemical, luminescence, ADME assay, primary screen | P33261 | CYP2C19 Supersomes, luciferin-H EGE luminescence, 30 min | inhibition, % at 5 µM | hit rate 21% among 96,000 | AID 778, 2007;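 active = CYP2C19 inhibition above a set limit at 5 µM in the primary screen, cut at about 50% in these data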;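 note: plate controls were negative control wells for no effect and 2.5 mM tranylcypromine positive control for full effect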
# An asterisk follows results filed as active; . = no result shown. Cut-off read from the data, not from the text of the source, unless noted: active = inhibition above about 30%; inactive = the rest.
SMILES,CYP2C9 activ,CYP2C19 act,PostGolgi yeast,PostGolgi ctrl,CYP2C9 inhib,CYP2C19 inhib
CCOc1ccc(S(=O)(=O)Nc2ccccn2)c2ccccc12,0.8,0.8,-7,-1,17,19
COC(=O)c1ccc(C(c2c(N)n(Cc3ccccc3)c(=O)n(C)c2=O)N2CCOCC2)cc1 (centres undefined),0.7,0.7,-18,-2,28,26
CCOCCn1c(SC)nc2c1c(=O)[nH]c(=O)n2C,1,1.1,-4,10,-4,-13
Nc1cccc(-c2nc3ccccc3s2)c1,0.8,0.7,1,31*,21,27
CCOC(=O)C1=Nc2ccccc2C1=[N+]=[N-],0.7,0.6,106*,101*,27,40
C=CCc1c(C)nc(SCCC)[nH]c1=O,1.1,1,-6,7,-7,-2
Cc1sc2nc(C3CC3)nc(NCCNS(C)(=O)=O)c2c1C,0.2,0.6,2,-7,76*,36
CCN(CC1COc2ccccc2O1)C(=S)Nc1ccccc1 (centres undefined),0.6,0.4,-1,18,42,56*
Cc1ccc(S(=O)(=O)CCCS(=O)(=O)c2ccc(C)cc2)cc1,0.6,0.5,-2,11,38,52*
C=CCN1CN(S(=O)(=O)c2cccs2)c2nc3ccccc3nc21,0.8,0.4,5,9,17,63*
CCCOc1ccc(NC(=O)CC2C(=O)N(CC)C(=S)N2Cc2cccs2)cc1 (centres undefined),0.5,0.2,-5,14,52*,82*
Fc1ccc(CSc2nncn2NC/C=C/c2ccccc2)cc1,0.8,0.3,8,23,25,69*
CCC(=O)Nc1cc(C(C)C)c(O)cc1C,1.1,1,-9,0,-11,-3
O=C(NN1C(=O)/C(=C/c2cccnc2)SC1=S)C(c1ccccc1)c1ccccc1,0.2,0.6,29,25,82*,38
CCOc1ccc(N2C(=O)CC(NCc3ccc(F)cc3)C2=O)cc1 (centres undefined),0.9,0.8,12,2,15,16
O=C(CSc1nc(-c2ccc(F)cc2)cs1)NC(=O)NCc1ccco1,1.6,1,9,6,-63,2
NC(=O)CN1CCOCCOCCN(CC(N)=O)CCOCC1,0.4,1.3,9,17,55*,-27
CCc1nc2c(c(SC)nn2-c2ccccc2)c(N)c1C(=O)OC,0.9,1,-2,6,15,2
COc1cccc(NC(=O)Cc2nnc(SCC(=O)c3ccccc3)n2C)c1,.,.,2,9,.,.
CC(C)(C)n1nnnc1C(c1cccs1)N(Cc1ccccc1)Cc1ccco1 (centres undefined),0.5,0.7,0,25,53*,31
COCc1cc(C)nc(SCC(=O)c2ccc(O)c(O)c2)c1C#N,1.2,0.6,11,5,-19,40
COc1ccc(Cn2nnnc2C(c2ccccc2OC)N2CCC(C(N)=O)CC2)cc1 (centres undefined),1,0.8,2,16,1,22
CC(C)c1ccc(CNCc2ccccc2)cc1,0.9,0.2,17,5,8,75*
CC(=O)N1C2CCCCC2S[C@H]2CCCCC21 (some centres undefined),0.7,1,-6,0,31,0
COc1cccc(NC(=O)NCc2cccn2C)c1,1,0.7,14,27,5,26
CCCSCCCNC(=O)c1cc2c(s1)CS(=O)(=O)C2,0.9,0.9,1,1,14,8
CC(=O)Nc1ccc(Nc2ncnc3c2cnn3-c2ccc(C)cc2C)cc1,0.5,0.5,2,-2,52*,54*
CCS(=O)(=O)CCSc1nc2ccccc2s1,1.5,0.3,0,5,-49,72*
Cc1oc(/C=N/NC(=O)CN(c2ccccc2Br)S(C)(=O)=O)cc1Br,.,.,3,-7,.,.
